Screening data: PubChem BioAssay, National Center for Advancing Translational Sciences (NCATS)
Rows were chosen to be rich in hits. Some 12% of all compounds tested hit in one or more screens of this group.
PLK1 PBD block: blocks phosphopeptide binding to human PLK1 polo-box domain. Plk1 PBD binding of FITC phosphopeptide, fluorescence polarization. Potency, µM, without a hit: max response, negative = inhibition, actives largely listed as inhibitors. hit rate 2.8% among 360,000; further: series mostly up to about 57 µM; on the % scale 0 is the no-effect control and ±100 the full control effect; nearly all actives have a fitted effect of over 65% in size
HP1b binding inh: inhibitors of HP1-beta chromodomain binding to methylated histone tails; P83916; AlphaScreen HP1-beta / biotin-H3K9me3 peptide binding; Potency, µM (titrated, usually from 114 µM), without a hit: top-dose activity change, negative = inhibition, hits mostly inhibitors; hit rate 0.56% among 390,000; AID 540317; further: nearly all actives have a fitted effect of over 70% in size
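AlphaScreen: HP1-beta (50 nM) preformed 30 min with biotin-H3(1-18)K9me3 peptide (50 nM) in PBS pH 7.4, 0.01% Tween-20. Compound added for 30 min at RT, then streptavidin donor/nickel chelate acceptor beads (10 ug/mL) for 30 min.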
Sfp inh: blocks B. subtilis Sfp PPTase activity | Q9F4F7 | Biochemical Sfp PPTase activity, qHTS | Potency, µM, without a hit: largest response in the series, negative = inhibition, hits mostly inhibitors | hit rate 3.5% among 310,000;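 further: the enzyme is Sfp with the accession as filed and its product quenches rhodamine fluorescence; 0% = enzyme reaction without inhibitor and -100% = no enzyme wells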
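Reaction rates are the 30-min fluorescence difference (ex 525, em 598 nm) in wells containing 15 nM Sfp, 5 uM rhodamine-CoA and 12.5 uM BHQ-2-YbbR at pH 7.6 with 10 mM MgCl2.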
BAZ2B inh: inhibitors of human BAZ2B bromodomain; Q9UIF8; AlphaScreen BAZ2B-H3K14Ac peptide displacement; Potency, µM (series often up to 114 µM), inactives show at the highest dose activity change, negative = inhibition, actives largely listed as inhibitors; hit rate 4.4% among 360,000; further: on the % scale 0 is the no-effect control and ±100 the full control effect; nearly all actives have a fitted effect of over 60% in size
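AlphaScreen displacement: compounds (up to 110uM) incubated 30 min at room temperature with a preformed 50 nM BAZ2B/50 nM biotinylated H3K14Ac peptide complex in PBS pH 7.4 with Tween-20. Donor and acceptor beads at 10 ug/mL final added, 20 min light-protected before reading.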
JMJD2A Tudor inh: inhibitors of human JMJD2A Tudor domain; AlphaScreen JMJD2A-Tudor / H3K4me3 peptide binding; Potency, µM (series often up to 114 µM), inactives show top-dose activity change, negative = inhibition, hits mostly inhibitors; hit rate 4.4% among 390,000; AID 504339; further: on the % scale 0 is the no-effect control and ±100 the full control effect; nearly all actives have a fitted effect of over 50% in size
Target sequence (O75164 whole entry, looked up, the tested form may be a part): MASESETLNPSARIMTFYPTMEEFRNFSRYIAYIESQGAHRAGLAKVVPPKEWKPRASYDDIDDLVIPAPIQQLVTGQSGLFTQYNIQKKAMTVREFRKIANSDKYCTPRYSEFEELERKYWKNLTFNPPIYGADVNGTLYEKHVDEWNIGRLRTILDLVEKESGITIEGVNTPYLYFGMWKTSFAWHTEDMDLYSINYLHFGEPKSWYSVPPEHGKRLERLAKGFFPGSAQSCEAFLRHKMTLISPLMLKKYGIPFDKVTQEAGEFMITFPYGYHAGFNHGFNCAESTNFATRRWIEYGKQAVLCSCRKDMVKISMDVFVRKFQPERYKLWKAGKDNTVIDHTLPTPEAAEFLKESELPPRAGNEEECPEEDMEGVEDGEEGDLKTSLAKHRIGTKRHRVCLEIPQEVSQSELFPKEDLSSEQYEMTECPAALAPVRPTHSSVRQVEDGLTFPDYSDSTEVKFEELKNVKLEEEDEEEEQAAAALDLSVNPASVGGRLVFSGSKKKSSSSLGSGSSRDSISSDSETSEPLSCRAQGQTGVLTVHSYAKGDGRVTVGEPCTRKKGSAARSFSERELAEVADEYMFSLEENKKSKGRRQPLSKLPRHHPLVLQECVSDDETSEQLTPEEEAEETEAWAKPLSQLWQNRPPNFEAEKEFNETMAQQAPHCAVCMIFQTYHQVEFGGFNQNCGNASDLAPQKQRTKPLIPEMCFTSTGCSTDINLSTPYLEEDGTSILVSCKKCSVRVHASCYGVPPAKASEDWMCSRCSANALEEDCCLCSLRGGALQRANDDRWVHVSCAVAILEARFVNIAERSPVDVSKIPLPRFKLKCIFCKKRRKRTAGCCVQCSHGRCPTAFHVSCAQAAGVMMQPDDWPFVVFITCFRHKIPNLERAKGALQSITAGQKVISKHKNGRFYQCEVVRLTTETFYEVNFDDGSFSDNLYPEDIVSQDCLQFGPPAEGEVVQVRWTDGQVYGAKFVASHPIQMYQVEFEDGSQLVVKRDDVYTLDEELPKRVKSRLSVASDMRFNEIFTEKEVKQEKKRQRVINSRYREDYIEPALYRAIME
G9a block: inhibitors of human histone lysine methyltransferase G9a | G9a H3K9 monomethylation, AlphaScreen, 2 h | AID 504332 | Q96KQ7 | Potency, µM (highest dose often 102 µM), without a hit: top-dose activity, negative = inhibition, hits mostly inhibitors | hit rate 8.8% among 350,000; further: on the % scale 0 is the no-effect control and ±100 the full control effect; nearly all actives have a fitted effect of over 75% in size
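Signal arises when biotinylated H3K9 peptide, once monomethylated, bridges streptavidin donor and antibody-captured acceptor beads. Enzyme at 20 nM was preincubated 15 min with test compounds; peptide 500 nM and SAM 20 uM then reacted for 2 h.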
* = called active by the depositor; ? = inconclusive; · = no result given; [ ] = another dose, or the depositor's remark. The call rests on the fitted dose curve; in most records, active means well fitted curve in the direction sought with a large enough effect; inconclusive means small, poorly fitted or top-dose-only effect, or another doubt; inactive means no such curve, though single readings can be large; an effect the other way counts as inactive or inconclusive. Potency means the concentration at half of the fitted maximal effect.

SMILES	PLK1 PBD block	HP1b binding inh	Sfp inh	BAZ2B inh	JMJD2A Tudor inh	G9a block
COc1ccccc1CNC(=O)CCS(=O)(=O)Cc1ccc(C)cc1	27µM*	-4%	16%	-18%	-22%	?
COc1ccc(S(=O)(=O)N2CCN(C(=O)COc3ccc(C)c(C)c3)CC2)cc1OC	-7%	11%	-6%	-9%	-18%	·
c1ccc(Nc2ncncc2-c2ccoc2)cc1	·	·	-24%	·	·	-40%[0.501 µM]
N#C/C(=C\c1ccc(O)c(O)c1)C(=O)OCCc1cccs1	·	·	1%	·	·	·
CCCCNC(=O)Cn1nc(N2CCN(c3ccccc3OC)CC2)ccc1=O	·	25%	·	?	-12%	1%[59 µM]
CC(C)(C)NC(=S)Nc1ccc(Nc2ccccc2)cc1	30µM*	-39%	?	28µM*	32µM*	11µM*
CC(O)CNCCCOc1cccc(Oc2ccccc2)c1 (stereo not given)	-8%	15%	-21%	28µM*	22µM*	·
Nc1ccn([C@@H]2O[C@H](CNCc3cnc(N4CCOCC4)nc3)[C@@H](O)[C@H]2O)c(=O)n1	0%	·	·	·	·	·
O=C1N(Cc2ccccc2)c2ccccc2OC1(F)F	-3%	·	·	·	·	·
NC(=O)C(=CNc1nc(-c2ccc(Cl)c(Cl)c2)cs1)C(N)=O	·	·	22µM*	45µM*	·	·
CCOc1cc(CNCc2ccc(C(=O)O)cc2)ccc1OC	-15%	61%	-13%	-36%	2%[11.4 µM]	·
Cc1oc(-c2ccccc2Cl)nc1CS(=O)(=O)CC(=O)NC(C)CCc1ccccc1 (stereo not given)	·	42%	·	-6%	-7%	?
Fc1ccccc1NC(=S)NCCc1ccc(Cl)cc1	-10%	54%	6%	5%	-4%	4%
Cn1c(O)c(/C=C2\C=Nc3ccccc32)sc1=Nc1ccc(C(=O)O)cc1	-22%	21%	-2%	50µM*	-34%	35µM*
CCS(=O)(=O)C1=NN2C(=N)/C(=C\c3ccc(OS(=O)(=O)c4ccccc4)c(OC)c3)C(=O)N=C2S1	·	·	-22%	56µM*	·	-5%[0.0925 µM]
CCc1nnc(NS(=O)(=O)c2ccc(Nc3ccc([N+](=O)[O-])c4nonc34)cc2)s1	?	?	11%	22µM*	?	25µM*
CC(=O)Nc1ccc(Nc2nc(-c3c(C)nc4ccccn34)cs2)cc1	-7%	34%	·	·	79µM*	·
CC(=O)N1CCc2cc(S(=O)(=O)NC(Cc3ccccc3)C(=O)Nc3cc(C)ccc3C)ccc21 (stereo not given)	·	19%	·	·	-27%	?
Cc1ccc(NS(=O)(=O)N(C)C)cc1	-5%	21%	12%	1%	-13%	16%[59 µM]
O=C(O)CCC(=O)NNC(=O)c1ccc([N+](=O)[O-])cc1	24µM*	8%	22%	-21%	-1%[11.4 µM]	2%
COc1ccccc1NC(=O)CC(=O)c1ccccc1	30µM*	18%	2%	8%	?	18%
COc1ccc2c(c1)-c1nc(/N=C/c3c(O)ccc4ccccc34)sc1CC2	?	?	-26%	?	40µM*	1.6µM*
CCN=c1scc(-c2ccc(F)cc2)n1/N=C/c1ccccn1	-12%	?	?	·	?	16µM*
C[n+]1ccc(C(=O)Nc2ccccc2Cl)cc1	-27%	-2%	4%	?	?	25µM*
COc1ccc(-c2[nH]c3c(c2-c2c(-n4cccc4)n(C)c(=O)[nH]c2=O)c(=O)[nH]c(=O)n3C)cc1F	·	51%	·	-19%	-1%	-3%[59 µM]
